The source of these data is PubChem BioAssay.

A short description of assay [1]: inhibitors of TNFa-induced NFkB p65 translocation, primary screen, imaging, HUVEC, MLSMR starter and 10KST1 sets (AID 438;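 active = inhibition above 20% together with a positive visual image hit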;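 also: compound added about 3h40 before a 20 min TNFalpha stimulation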;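 as to inhibition: signal is the nuclear over cytoplasmic p65 intensity ratio per well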). The note with it: HUVEC TNFa-induced p65 nuclear translocation; cell count: measured here: nuclei count (cytotoxicity indicator), at 2.08 µM; inhibition: at 2 µM, stronger effect = higher value, 0% TNFa-plus-vehicle, 100% no-TNFa wells.
A short description of assay [2]: inhibitors of mutant huntingtin aggregation, primary screen, imaging, exon1htt(103Q)mCFP cells, high-content imaging (AID 483;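 active = visual image review flags a hit and inhibition of aggregation exceeds 20%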;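 also: compound exposure lasted 3 days before fixation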;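 as to nuclei count: percent of the per-plate median nuclei count of sample wells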). The note with it: exon1htt(103Q)mCFP cell line, aggregate imaging, at 2 µM; inhibition of aggregation: stronger effect = higher value; nuclei count: measured here: cell count, toxicity.
Assay [3] is described as follows: inhibitors of E-selectin induction by TNFa, primary screen, imaging, HUVEC, immunofluorescence, MLSMR starter and 10KST1 sets (AID 487;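 active = visually confirmed hit in the image check and inhibition above 20%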;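 as to inhibition: signal is fraction of cell area covered by stained E-selectin grains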;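 as to nuclei count: 100% = median nuclei count of all wells on the same plate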). The note with it: HUVEC TNFalpha-induced E-selectin immunofluorescence imaging, at 2 µM; inhibition: stronger effect = higher value; nuclei count: measured here: cell number, toxicity.
Assay [4] addresses Voltage-gated potassium channel subunit beta-2 (Rattus norvegicus) (UniProt P62483). In words: KvBeta enzyme negative modulators, primary screen, biochemical, NADPH fluorescence (AID 622;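 active = fluorescence slope higher than the sample average by over 3 SD, cut at about -0.22 in these data, passing the limit was not always enough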;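 also: slope of raw intensity against log time taken from 70 to 1610 s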). The note with it: recombinant KvBeta, 4-cyanobenzaldehyde reduction, at 10 µM, stronger effect = higher value.
For assay [5] the target is unchanged. In words: KvBeta positive modulators, primary screen, biochemical, NADPH fluorescence (AID 623).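 Also: fluorescence intensity change per second fitted from 20 to 320 s.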 The note with it: Recombinant KvBeta, NADPH fluorescence decrease slope, 10 min; at 10 µM; stronger effect = lower value.
For assay [6], the target named is Alpha-2C adrenergic receptor (Homo sapiens) (UniProt P18825). Kind of assay: modulators of alpha2C/GIRK thallium flux, primary screen, cell-based, HEK293 alpha2C/GIRK1/2 (AID 624;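 active = fluorescence slope after compound addition differing from the mean of all screened samples at 99.7% confidence, in either direction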;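 also: slope of fluorescence ratio to pre-addition baseline per second over 15 to 24 s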). The note with it: thallium flux BTC fluorescence, at 10 µM, actives lie on both sides.
Sequence of Alpha-2C adrenergic receptor (Homo sapiens) (P18825 whole entry, looked up): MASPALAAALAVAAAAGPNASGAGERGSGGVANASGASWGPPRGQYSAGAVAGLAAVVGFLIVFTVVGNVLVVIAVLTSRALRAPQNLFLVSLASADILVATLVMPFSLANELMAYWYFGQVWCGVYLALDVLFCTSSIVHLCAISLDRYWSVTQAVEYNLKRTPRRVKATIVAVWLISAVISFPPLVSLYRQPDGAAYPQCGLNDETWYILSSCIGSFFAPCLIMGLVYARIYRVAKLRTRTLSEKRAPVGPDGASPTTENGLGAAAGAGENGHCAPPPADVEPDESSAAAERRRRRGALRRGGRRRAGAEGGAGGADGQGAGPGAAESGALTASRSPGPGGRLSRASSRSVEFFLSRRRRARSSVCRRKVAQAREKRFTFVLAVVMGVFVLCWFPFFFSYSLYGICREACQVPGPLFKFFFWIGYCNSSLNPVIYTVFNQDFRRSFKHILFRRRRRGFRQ
Assay [7] can be described thus: inhibitors of Sendai virus-induced IRF3 signaling, primary screen, TLR/RLR signaling modifier project, cell-based, Sendai virus stimulus, luciferase, 10K MLSCN set (AID 602276;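 active = inhibition at or above 50% at 10 µM; inactive = inhibition below 50%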;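 also: firefly luciferase from ISG56 promoter only with Renilla not read in this screen; 0% = Sendai virus plus DMSO and 100% = medium plus DMSO without virus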). The note with it: HEK293 RL24 IRF3 luciferase reporter, at 10 µM, stronger effect = higher value.
The nature of assay [8]: inhibitors of poly I:C-induced TLR3 signaling, primary screen, cell-based, poly I:C stimulus, luciferase, 10K MLSCN set (AID 602277;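 active = inhibition of the reporter signal at or above 50%; inactive = inhibition below 50%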). The note with it: HEK293-TLR3 RL24 IRF3 luciferase reporter, at 10 µM, stronger effect = higher value.
The nature of assay [9]: DUSP6 inhibitors restoring Erk phosphorylation by chemical complementation, primary imaging in DUSP6-transfected HeLa (AID 609;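 active = compounds giving at least 50% inhibition in the cell-based MKP-3 phosphatase rescue imaging test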;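 as to inhibition: phospho-Erk level distribution per well compared with pooled transfected vehicle control wells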). The note with it: HeLa MKP-3 transfected, phospho-Erk imaging KS statistic, at 10 µM, cells stimulated with TPA for 15 min.
Assay [10] deals with Dual specificity protein phosphatase 6 (Homo sapiens) (UniProt Q16828). The description is as above. The note with it: HeLa MKP-3 transfected, phospho-Erk imaging KS statistic; at 10 µM; stronger effect = higher value; cells stimulated with TPA for 15 min.
Sequence of Dual specificity protein phosphatase 6 (Homo sapiens) (Q16828 whole entry, looked up): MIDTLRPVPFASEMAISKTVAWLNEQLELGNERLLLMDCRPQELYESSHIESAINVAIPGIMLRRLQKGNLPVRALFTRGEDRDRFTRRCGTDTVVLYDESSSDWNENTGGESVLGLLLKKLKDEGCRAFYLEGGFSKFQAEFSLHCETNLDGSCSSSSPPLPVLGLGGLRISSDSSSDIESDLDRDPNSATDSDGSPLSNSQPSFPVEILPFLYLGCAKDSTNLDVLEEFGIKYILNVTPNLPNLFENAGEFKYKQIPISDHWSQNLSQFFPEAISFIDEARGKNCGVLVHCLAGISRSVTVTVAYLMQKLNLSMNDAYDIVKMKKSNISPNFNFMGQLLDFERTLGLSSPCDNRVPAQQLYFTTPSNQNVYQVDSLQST
For assay [11], the target named is Muscarinic acetylcholine receptor M4 (Homo sapiens) (UniProt P08173). In words: compounds altering M4/GIRK thallium flux, either direction, primary screen, M4 allosteric agonist project, cell-based, HEK293 M4/GIRK, BTC-AM (AID 625;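 active = fluorescence slope after compound addition differing from the mean of all tested samples at 99.7% confidence, mostly higher but some lower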;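 also: thallium influx through GIRK channels coupled to M4 in HEK293 cells with BTC-AM dye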). The note with it: at 10 µM, actives lie on both sides.
Sequence of Muscarinic acetylcholine receptor M4 (Homo sapiens) (P08173 whole entry, looked up): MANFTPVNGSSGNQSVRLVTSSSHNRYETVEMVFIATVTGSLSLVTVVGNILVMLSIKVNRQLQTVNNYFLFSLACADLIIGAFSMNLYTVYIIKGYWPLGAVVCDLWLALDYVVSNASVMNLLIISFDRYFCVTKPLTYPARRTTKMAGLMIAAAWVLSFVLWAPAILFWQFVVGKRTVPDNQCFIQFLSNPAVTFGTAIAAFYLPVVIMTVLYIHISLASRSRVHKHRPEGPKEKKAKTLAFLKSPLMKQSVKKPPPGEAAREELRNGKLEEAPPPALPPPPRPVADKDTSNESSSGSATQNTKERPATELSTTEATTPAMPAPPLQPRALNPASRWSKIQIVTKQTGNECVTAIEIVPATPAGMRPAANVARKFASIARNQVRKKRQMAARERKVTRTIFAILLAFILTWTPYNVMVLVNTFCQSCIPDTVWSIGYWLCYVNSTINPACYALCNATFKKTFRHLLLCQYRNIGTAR
Assay [12] in a line: inhibitors of larval lipid processing in zebrafish, primary screen, whole organism, PED6 fluorescence, gall bladder and intestine (AID 686;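 active = a full or partial loss of lipid-probe fluorescence in the fish gall bladder, intestine or both, judged by eye; inactive = no fluorescence loss, or compound toxic to the fish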;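 also: larvae 5 to 7 days old with five fish per well; signal comes from phospholipase A2 cleavage of quenched PED6 carried via bile; overnight exposure to compound and PED6 before scoring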). The note with it: Zebrafish larvae PED6 lipid processing, fluorescence scoring; screened at 20 µM (by protocol).
Assay [13] can be described thus: inhibitors of Chlamydomonas gravitaxis, primary screen, whole organism, Chlamydomonas reinhardtii, WT vs cilia-less mutant, absorbance, 96-well (AID 463189;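 active = inhibition at or above 50% relative to wild type and mutant plate controls; inactive = inhibition below 50%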;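 also: 0% = wild type cc124 cells in DMSO and 100% = ciliumless bld1 mutant cells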). The note with it: OD600 absorbance, 2 days, at 10 µM, stronger effect = higher value.

Calls of active or inactive are those of the source.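 The calls were made as follows, unless noted: active = NADPH fluorescence slope more negative than the mean of all samples by about 3 SD, 99.7% confidence; inactive = the rest.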

Sequence of Voltage-gated potassium channel subunit beta-2 (Rattus norvegicus) (P62483 whole entry, looked up): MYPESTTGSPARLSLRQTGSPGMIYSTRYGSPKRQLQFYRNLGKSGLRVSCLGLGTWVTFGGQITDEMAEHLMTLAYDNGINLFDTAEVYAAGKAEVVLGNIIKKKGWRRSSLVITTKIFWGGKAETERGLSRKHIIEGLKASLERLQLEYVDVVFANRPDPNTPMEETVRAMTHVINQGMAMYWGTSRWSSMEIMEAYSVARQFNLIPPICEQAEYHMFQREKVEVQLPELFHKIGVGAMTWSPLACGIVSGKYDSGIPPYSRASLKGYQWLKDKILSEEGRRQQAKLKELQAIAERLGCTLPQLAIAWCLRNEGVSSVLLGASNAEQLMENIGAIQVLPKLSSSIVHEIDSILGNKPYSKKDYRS

Regarding `CC1Cc2ccccc2N1S(=O)(=O)c1ccc2c(c1)n(C)c(=O)c(=O)n2C` (centres undefined), the cell count in [1] came out at 339. Besides, the inhibition in [1] is 6.6% (inactive); in assay [3], -21.1% (inactive); in assay [7], 19.2% (inactive); in assay [8], 17.1% (inactive). The inhibition of aggregation in assay [2] is -25.5% (inactive). Further, the nuclei count in assay [2] was found to be 96.4%; in assay [3] it was 111%. For the same compound, the fluorescence slope in assay [4] was -0.43 (inactive). Also, the NADPH fluorescence slope in assay [5] was 6.1e-06 (inactive). Further, the slope in assay [6] was 0.00562 (inactive).

For `O=C1NC2=C(C(=O)CCC2)C(c2ccc3ncccc3c2)N1` (centres undefined), the cell count in [1] was 513. In addition, the inhibition was 1.5% (inactive) in assay [1], -13.9% (inactive) in assay [3], 9.39% (inactive) in assay [7] and 8.99% (inactive) in assay [8]. Further, the inhibition of aggregation in [2] is 1.9% (inactive). Also, the results for the nuclei count in assay [2] and in [3] were 126% and 116%, respectively. In addition, the fluorescence slope in assay [4] is -0.541 (inactive). Further, in assay [5], the NADPH fluorescence slope is -5e-05 (inactive). The slope in assay [6] was 0.00696 (inactive).

With `N#CCCNCC1(c2ccccc2)CCCC1`, the cell count in assay [1] amounted to 567. The inhibition was -9.1% (inactive) in assay [1], 1.8% (inactive) in [3], 2.93% (inactive) in [7] and 9.79% (inactive) in [8]. Besides, the inhibition of aggregation in [2] is -10.6% (inactive). The nuclei count in assay [2] worked out at 108%; in assay [3], 104%. The fluorescence slope in assay [4] was -0.576 (inactive). Besides, in assay [5], the NADPH fluorescence slope was -4.5e-05 (inactive). Besides, in assay [6], the slope is 0.00572 (inactive).

As to `CCOC(=O)N1CCN(C(=O)c2ccc3c(SCC(=O)O)c4c(nc3c2)CCCC4)CC1`, in assay [1], the cell count is 819. The inhibition in [1] is -5.2% (inactive); in assay [3], -74.3% (inactive); in assay [7], 9.84% (inactive); in assay [8], 21.6% (inactive). Moreover, in assay [2], the inhibition of aggregation is 14.8% (inactive). Besides, the nuclei count in assay [2] was determined as 100%; in assay [3], 137%. The fluorescence slope in assay [4] is -0.542 (inactive). Further, the NADPH fluorescence slope in assay [5] is 7.3e-06 (inactive). Further, in assay [6], the slope is 0.00656 (inactive).

With `c1ccc(-c2noc(C3CCCCC3)n2)nc1`, in assay [1], the cell count worked out at 665. Besides, the inhibition in assay [1] was -44.9% (inactive); in assay [3] it was -29.2% (inactive); in assay [7], -1.58% (inactive); in [8], -68.3% (inactive). Further, the inhibition of aggregation in [2] is -13.4% (inactive). Also, the nuclei count in assay [2] amounted to 97.5%; in assay [3], 110%. In addition, the fluorescence slope in assay [4] was -0.52 (inactive). Moreover, the NADPH fluorescence slope in assay [5] is -2.4e-05 (inactive). Further, the slope in assay [6] was 0.00485 (inactive).

As for `CCOC(=O)C1CCCN(C(=O)c2cc3c(=O)n4cccc(C)c4nc3n2C)C1` (centres undefined), in [1], the cell count came out at 218. The inhibition is -6% (inactive) in assay [1], 75.9% (active) in assay [3], 17.9% (inactive) in assay [7] and 23.7% (inactive) in [8]. Also, the inhibition of aggregation in assay [2] was 3.5% (inactive). Moreover, the nuclei count in [2] was 91.5%; in assay [3] it was 66.5%. The fluorescence slope in assay [4] is -0.467 (inactive). The NADPH fluorescence slope in assay [5] was -1.3e-05 (inactive). Also, the slope in [6] is 0.00547 (inactive).

For `Cc1ccc(/C=c2\s/c(=C(/C#N)C(=O)N3CCCC3)n(Cc3ccco3)c2=O)s1`, in assay [1], the cell count turned out to be 627. Further, the inhibition in assay [1] was 2.8% (inactive); in assay [3], -28.1% (inactive); in assay [7], 16.4% (inactive); in [8], -21.1% (inactive). Also, the inhibition of aggregation in assay [2] is -17.3% (inactive). Besides, the nuclei count in assay [2] was 101%; in assay [3], 136%. Also, the fluorescence slope in assay [4] is -0.59 (inactive). For the same compound, the NADPH fluorescence slope in assay [5] is 2e-05 (inactive). Moreover, in assay [6], the slope was 0.00315 (inactive).

On to `O=C(NCCCN1CCCC1=O)c1ccc2c(=O)n(Cc3ccco3)c(=S)[nH]c2c1`, for which, in [1], the cell count worked out at 653. Also, the inhibition in assay [1] was -16.6% (inactive); in assay [3] it was -69.5% (inactive); in [7], 0.725% (inactive); in [8], -15.6% (inactive). In addition, the inhibition of aggregation in assay [2] was -35.1% (inactive). Further, the nuclei count in assay [2] was 74%; in assay [3], 101%. For the same compound, the fluorescence slope in assay [4] is -0.572 (inactive). In addition, the NADPH fluorescence slope in assay [5] was 2.7e-05 (inactive). In addition, in assay [6], the slope is 0.00624 (inactive).

For `Cc1cccn2c(=O)c(/C=C(\C#N)S(=O)(=O)c3ccccc3)c(N3CCN(C)CC3)nc12`, the cell count in [1] turned out to be 468. The inhibition in assay [1] was -9.2% (inactive); in [10] it was 7.7% (inactive); in [13], 1.87% (inactive). The compound further yielded a nuclei count in assay [3] of 183%. Besides, the z-score was -0.688 in assay [9] (measured here: cell density z-score); -1.21 in [9] (measured here: nuclear c-Myc green intensity z-score); -0.646 in [9] (measured here: nuclear pErk red intensity z-score, stronger effect = higher value). The results for the fluorescence slope in assay [4] and in [11] were -0.457 (inactive) and 0.00316 (inactive), respectively. For the same compound, the NADPH fluorescence slope in assay [5] is -6e-05 (inactive). Besides, the call in [12] was inactive.

Turning to `O=C(NCc1ccc(F)cc1)C1CCN(C(=O)NCc2ccccc2)CC1`, the cell count in [1] worked out at 643. In addition, the inhibition is -3.5% (inactive) in [1], -18.5% (inactive) in [3], 5.76% (inactive) in [7] and 32.5% (inactive) in assay [8]. The inhibition of aggregation in assay [2] is 2.3% (inactive). The nuclei count amounted to 110% in assay [2] and 106% in assay [3]. In assay [4], the fluorescence slope is -0.448 (inactive). Besides, the NADPH fluorescence slope in [5] is -4.9e-05 (inactive). Also, the slope in assay [6] was 0.00381 (inactive).

As for `CN(C(=O)c1ccc2c(=O)n3c(nc2c1)CCCCC3)c1ccccc1`, in assay [1], the cell count is 588. Moreover, the inhibition is -10.7% (inactive) in assay [1], 63.2% (active) in assay [3], 11.2% (inactive) in assay [7] and 8.93% (inactive) in [8]. Further, the inhibition of aggregation in assay [2] was 23.6% (inactive). Further, the nuclei count in [2] amounted to 93.9%; in assay [3], 76.9%. Moreover, the fluorescence slope in assay [4] was -0.457 (inactive). Further, the NADPH fluorescence slope in assay [5] is -0.000341 (inactive). Besides, in assay [6], the slope was 0.00528 (inactive).

On to `CCc1nnc(NC(=O)C2Cc3ccccc3CN2S(=O)(=O)c2cccs2)s1` (centres undefined), for which the cell count in [1] was determined as 521. For the same compound, the inhibition in [1] is -10.2% (inactive); in assay [3], -57.1% (inactive); in [7] it was -21.3% (inactive); in assay [8], -50.1% (inactive). For the same compound, the inhibition of aggregation in assay [2] was -27.6% (inactive). For the same compound, the nuclei count was found to be 116% in [2] and 117% in assay [3]. For the same compound, the fluorescence slope in assay [4] was -0.482 (inactive). For the same compound, the NADPH fluorescence slope in assay [5] was -2.6e-05 (inactive). For the same compound, the slope in assay [6] is 0.00706 (inactive).

In the case of `Cc1ccc(NC(=O)CN(C)S(=O)(=O)c2cccc3nsnc23)cc1Cl`, in assay [1], the cell count was 711. Moreover, the inhibition in [1] was -16.4% (inactive); in assay [3], -20.4% (inactive); in [7], -17.3% (inactive); in [8], 100% (active). Besides, the inhibition of aggregation in [2] was 7.2% (inactive). Also, the nuclei count in [2] came out at 105%; in assay [3], 115%. Besides, the fluorescence slope in [4] is -0.333 (inactive). Also, the NADPH fluorescence slope in assay [5] is -4.1e-05 (inactive). For the same compound, the slope in assay [6] was 0.00467 (inactive).
